Results reported in PubChem BioAssay AID1159580 (chemical genetic matrix, 2015).
Values joined by “and” are separate entries in the source; they are usually repeats but may differ in a detail not shown here. Identical values can stand only once. The campaign covered roughly 5,500 compounds. About 2,000 (36%) were called active. Roughly 18% stayed inconclusive and do not appear here. Some of the results follow. Values without a mark were called inactive. No stated cut-off is given here; in the data, active means normalized growth mostly below about 0.91 (no sharp cut-off); inconclusive means no clear call, values can overlap the other calls; inactive means mostly above about 0.92.

Experiment: chemical genetic growth profiling, strain panel (AID 1159580);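 further: tested at 20 µM; growth read once vehicle control cultures reached saturation at 30 °C; 1 = growth at the plate median or of vehicle wells; lower values mean less growth of the strain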
Conditions: growth OD
[1] = S. cerevisiae deletion strains, locus YAL013W, strain DEP1, hits give low values
[2] = S. cerevisiae deletion strains, locus YBR229C, strain ROT2, hits give low values
[3] = S. cerevisiae deletion strains, locus YDL101C, strain DUN1, hits give low values
[4] = S. cerevisiae deletion strains, locus YDR150W, strain NUM1, hits give low values
[5] = S. cerevisiae deletion strains, locus YEL061C, strain CIN8, hits give low values
[6] = S. cerevisiae deletion strains, locus YGR078C, strain PAC10, hits give low values
[7] = S. cerevisiae deletion strains, locus YGR229C, strain SMI1, hits give low values
[8] = S. cerevisiae deletion strains, locus YHR030C, strain SLT2, hits give low values
[9] = S. cerevisiae deletion strains, locus YJR043C, strain POL32, hits give low values
[10] = S. cerevisiae deletion strains, locus YJR075W, strain HOC1, hits give low values
[11] = S. cerevisiae deletion strains, locus YKL190W, strain CNB1, hits give low values
[12] = S. cerevisiae deletion strains, locus YLR039C, strain RIC1, hits give low values
[13] = S. cerevisiae deletion strains, locus YLR262C, strain YPT6, hits give low values
[14] = S. cerevisiae deletion strains, locus YMR263W, strain SAP30, hits give low values
[15] = S. cerevisiae deletion strains, locus YNL128W, strain TEP1, hits give low values
[16] = S. cerevisiae deletion strains, locus YNL153C, strain GIM3, hits give low values
[17] = S. cerevisiae deletion strains, locus YNL322C, strain KRE1, hits give low values
[18] = S. cerevisiae deletion strains, locus YPL055C, strain LGE1, hits give low values
[19] = S. cerevisiae deletion strains, locus YPL241C, strain CIN2, hits give low values

Compound `CNCCc1ccccn1` has a normalized growth [1] of 1.01, a normalized growth (S. cerevisiae deletion strains, locus YBR021W, strain FUR4, hits give low values) of 1.02 and a normalized growth [2] of 1.01. For the same compound, the normalized growth (S. cerevisiae deletion strains, locus YCL029C, strain bik1, hits give low values) was 1.04, the normalized growth (S. cerevisiae deletion strains, locus YDL035C, strain GPR1, hits give low values) was 0.992 and the normalized growth (S. cerevisiae deletion strains, locus YDL074C, strain BRE1, hits give low values) was 1.03. It also gave a normalized growth [3] of 1.01, a normalized growth (S. cerevisiae deletion strains, locus YDL134C, strain PPH21, hits give low values) of 1.01 and a normalized growth (S. cerevisiae deletion strains, locus YDL185W, strain tfp1, hits give low values) of 1.02. The normalized growth (S. cerevisiae deletion strains, locus YDL192W, strain arf1, hits give low values) was 1.02, the normalized growth (S. cerevisiae deletion strains, locus YDR101C, strain arx1, hits give low values) was 1.01 and the normalized growth [4] was 1.01. For the same compound, the normalized growth (S. cerevisiae deletion strains, locus YDR162C, strain NBP2, hits give low values) was 1.01, the normalized growth (S. cerevisiae deletion strains, locus YDR318W, strain mcm21, hits give low values) was 1.02 and the normalized growth (S. cerevisiae deletion strains, locus YDR388W, hits give low values) was 1.01. For the same compound, the normalized growth (S. cerevisiae deletion strains, locus YDR502C, strain sam2, hits give low values) was 1.01, the normalized growth [5] was 1.01 and the normalized growth (S. cerevisiae deletion strains, locus YER110C, hits give low values) was 1.02. The normalized growth (S. cerevisiae deletion strains, locus YER155C, strain BEM2, hits give low values) was 1, the normalized growth (S. cerevisiae deletion strains, locus YER167W, strain BCK2, hits give low values) was 1.01 and the normalized growth (S. cerevisiae deletion strains, locus YGL078C, strain dbp3, hits give low values) was 1.01. For the same compound, the normalized growth (S. cerevisiae deletion strains, locus YGL086W, strain mad1, hits give low values) was 1, the normalized growth (S. cerevisiae deletion strains, locus YGL248W, strain PDE1, hits give low values) was 1 and the normalized growth [6] was 1.03. The normalized growth (S. cerevisiae deletion strains, locus YGR135W, strain pre9, hits give low values) was 1.01, the normalized growth [7] was 1.02 and the normalized growth (S. cerevisiae deletion strains, locus YGR252W, strain gcn5, hits give low values) was 0.958. For the same compound, the normalized growth [8] was 1.01 and 1.04, the normalized growth (S. cerevisiae deletion strains, locus YHR079C, strain IRE1 (second series), hits give low values) was 1.02 and the normalized growth (S. cerevisiae deletion strains, locus YHR079C, strain IRE1, hits give low values) was 1.04. The normalized growth (S. cerevisiae deletion strains, locus YHR094C, strain hxt1, hits give low values) was 1.01, the normalized growth (S. cerevisiae deletion strains, locus YHR129C, strain ARP1, hits give low values) was 0.996 and the normalized growth (S. cerevisiae deletion strains, locus YHR200W, strain rpn10, hits give low values) was 1.01. For the same compound, the normalized growth (S. cerevisiae deletion strains, locus YIL066C, strain RNR3, hits give low values) was 1.02, the normalized growth (S. cerevisiae deletion strains, locus YIL073C, strain SPO22, hits give low values) was 1.06 and the normalized growth (S. cerevisiae deletion strains, locus YIL125W, strain kgd1, hits give low values) was 1. For the same compound, the normalized growth (S. cerevisiae deletion strains, locus YIR030C, strain dcg1, hits give low values) was 1.01, the normalized growth (S. cerevisiae deletion strains, locus YJL095W, strain BCK1, hits give low values) was 1.04 and 1.03 and the normalized growth (S. cerevisiae deletion strains, locus YJL134W, strain LCB3, hits give low values) was 1. It also gave a normalized growth (S. cerevisiae deletion strains, locus YJL168C, strain set2, hits give low values) of 1.01, a normalized growth (S. cerevisiae deletion strains, locus YJL187C, strain SWE1 (second series), hits give low values) of 1.02 and a normalized growth [9] of 1.02. It also gave a normalized growth (S. cerevisiae deletion strains, locus YJR066W, strain TOR1, hits give low values) of 0.978, a normalized growth [10] of 1.02 and a normalized growth (S. cerevisiae deletion strains, locus YKL009W, strain mrt4, hits give low values) of 1.07. It also gave a normalized growth (S. cerevisiae deletion strains, locus YKL068W, hits give low values) of 1.01, a normalized growth (S. cerevisiae deletion strains, locus YKL085W, strain MDH1 (second series), hits give low values) of 1.01 and a normalized growth (S. cerevisiae deletion strains, locus YKL085W, strain MDH1, hits give low values) of 1.01. For the same compound, the normalized growth [11] was 1.01, the normalized growth (S. cerevisiae deletion strains, locus YKR001C, strain vps1, hits give low values) was 1.01 and the normalized growth [12] was 1.02. For the same compound, the normalized growth (S. cerevisiae deletion strains, locus YLR058C, strain SHM2, hits give low values) was 1.01, the normalized growth (S. cerevisiae deletion strains, locus YLR102C, strain apc9, hits give low values) was 1.02 and the normalized growth (S. cerevisiae deletion strains, locus YLR113W, strain HOG1, hits give low values) was 1.03. It also gave a normalized growth [13] of 1.02, a normalized growth (S. cerevisiae deletion strains, locus YLR268W, strain sec22, hits give low values) of 1.04 and a normalized growth (S. cerevisiae deletion strains, locus YLR330W, strain CHS5, hits give low values) of 1.01. It also gave a normalized growth (S. cerevisiae deletion strains, locus YLR342W, strain FKS1 (second series), hits give low values) of 1.02, a normalized growth (S. cerevisiae deletion strains, locus YLR371W, strain rom2, hits give low values) of 1.02 and a normalized growth (S. cerevisiae deletion strains, locus YLR418C, strain cdc73, hits give low values) of 1.03. It also gave a normalized growth (S. cerevisiae deletion strains, locus YML016C, strain PPZ1, hits give low values) of 1, a normalized growth (S. cerevisiae deletion strains, locus YML032C, strain rad52, hits give low values) of 1.03 and a normalized growth (S. cerevisiae deletion strains, locus YML124C, strain tub3, hits give low values) of 1.01. The normalized growth (S. cerevisiae deletion strains, locus YMR078C, strain ctf18, hits give low values) was 1.02, the normalized growth (S. cerevisiae deletion strains, locus YMR223W, strain ubp8, hits give low values) was 1.01 and the normalized growth [14] was 1.03. For the same compound, the normalized growth (S. cerevisiae deletion strains, locus YMR307W, strain GAS1, hits give low values) was 0.966, the normalized growth (S. cerevisiae deletion strains, locus YNL067W, strain RPL9B, hits give low values) was 1.02 and the normalized growth [15] was 1.01. For the same compound, the normalized growth [16] was 1.01, the normalized growth (S. cerevisiae deletion strains, locus YNL183C, strain NPR1, hits give low values) was 0.978 and the normalized growth (S. cerevisiae deletion strains, locus YNL233W, strain BNI4, hits give low values) was 1.01. The normalized growth (S. cerevisiae deletion strains, locus YNL250W, strain rad50, hits give low values) was 1.03, the normalized growth (S. cerevisiae deletion strains, locus YNL271C, strain bni1, hits give low values) was 1.02 and the normalized growth (S. cerevisiae deletion strains, locus YNL298W, strain CLA4, hits give low values) was 1.01. For the same compound, the normalized growth (S. cerevisiae deletion strains, locus YNL307C, strain MCK1, hits give low values) was 1.02, the normalized growth [17] was 1.01 and the normalized growth (S. cerevisiae deletion strains, locus YNR052C, strain pop2, hits give low values) was 1.01. For the same compound, the normalized growth (S. cerevisiae deletion strains, locus YOL006C, strain TOP1, hits give low values) was 1.08, the normalized growth (S. cerevisiae deletion strains, locus YOL012C, strain htz1) was 0.922 and the normalized growth (S. cerevisiae deletion strains, locus YOL147C, strain pex11, hits give low values) was 1.01. For the same compound, the normalized growth (S. cerevisiae deletion strains, locus YOR061W, strain CKA2, hits give low values) was 1.01, the normalized growth (S. cerevisiae deletion strains, locus YOR069W, strain VPS5, hits give low values) was 1.01 and the normalized growth (S. cerevisiae deletion strains, locus YOR136W, strain idh2, hits give low values) was 1.01. The normalized growth (S. cerevisiae deletion strains, locus YOR144C, strain elg1, hits give low values) was 1.01, the normalized growth (S. cerevisiae deletion strains, locus YOR184W, strain ser1, hits give low values) was 1.02 and the normalized growth (S. cerevisiae deletion strains, locus YOR231W, strain MKK1, hits give low values) was 1.02. It also gave a normalized growth (S. cerevisiae deletion strains, locus YOR316C, strain cot1, hits give low values) of 1.01, a normalized growth [18] of 1.04 and a normalized growth [19] of 1.01. For the same compound, the normalized growth (S. cerevisiae deletion strains, locus YPL256C, strain CLN2, hits give low values) was 1.04, the normalized growth (S. cerevisiae deletion strains, locus YPR119W, strain clb2, hits give low values) was 1.01 and the normalized growth (S. cerevisiae deletion strains, locus YPR141C, strain kar3, hits give low values) was 1.02. For the same compound, the normalized growth (S. cerevisiae deletion strains, locus YPR163C, strain tif3, hits give low values) was 1.02, the normalized growth (S. cerevisiae deletion strains, locus YPR167C, strain met16, hits give low values) was 1.01 and the normalized growth (S. cerevisiae deletion strains, strain wtn01, hits give low values) was 1.01. For the same compound, the normalized growth (S. cerevisiae strains, strain wild type, hits give low values) was 1.01.

`Cc1ccc(C)c(NC(=S)N(CCc2ccccc2)CCc2ccccn2)c1` showed a normalized growth [1] of 0.989, a normalized growth [2] of 0.983 and a normalized growth (S. cerevisiae deletion strains, locus YCL061C, strain MRC1, hits give low values) of 1. The normalized growth [3] was 1.04, the normalized growth [4] was 0.99 and the normalized growth [5] was 0.953. It also gave a normalized growth [6] of 0.996, a normalized growth [7] of 0.974 and a normalized growth [8] of 0.978. The normalized growth (S. cerevisiae deletion strains, locus YHR087W, strain rtc3, hits give low values) was 0.958, the normalized growth (S. cerevisiae deletion strains, locus YJL187C, strain SWE1, hits give low values) was 0.989 and the normalized growth [9] was 1.01. The normalized growth [10] was 0.999, the normalized growth [11] was 0.964 and the normalized growth [12] was 0.606 (active). For the same compound, the normalized growth (S. cerevisiae deletion strains, locus YLR058C, strain SHM2 (second series), hits give low values) was 0.98, the normalized growth (S. cerevisiae deletion strains, locus YLR085C, strain ARP6, hits give low values) was 0.928 and the normalized growth [13] was 0.853. For the same compound, the normalized growth (S. cerevisiae deletion strains, locus YML094W, strain GIM5, hits give low values) was 0.95, the normalized growth (S. cerevisiae deletion strains, locus YMR219W, strain ESC1, hits give low values) was 0.996 and the normalized growth [14] was 0.985. The normalized growth [16] was 1.01, the normalized growth (S. cerevisiae deletion strains, locus YNL298W, strain CLA4 (second series), hits give low values) was 0.984 and the normalized growth [17] was 0.974. For the same compound, the normalized growth (S. cerevisiae deletion strains, locus YNR030W, strain Alg12, hits give low values) was 0.988, the normalized growth [18] was 0.946 and the normalized growth [19] was 1.03. For the same compound, the normalized growth (S. cerevisiae deletion strains, locus YPR135W, strain CTF4, hits give low values) was 0.942.

For `CNC(=O)OCC[N+](C)(C)C`, the normalized growth [1] was 0.99, the normalized growth (S. cerevisiae deletion strains, locus YAL040C, strain CLN3, hits give low values) was 1 and the normalized growth (S. cerevisiae deletion strains, locus YCL061C, strain MRC1 (second series), hits give low values) was 0.992. It also gave a normalized growth (S. cerevisiae deletion strains, locus YDR363W, strain ESC2, hits give low values) of 0.957, a normalized growth (S. cerevisiae deletion strains, locus YER002W, strain NOP16, hits give low values) of 0.968 and a normalized growth [10] of 1.01. It also gave a normalized growth [15] of 1, a normalized growth [16] of 0.983 and a normalized growth (S. cerevisiae deletion strains, locus YNL175C, strain NOP13, hits give low values) of 0.973. The normalized growth (S. cerevisiae deletion strains, locus YNL197C, strain WHI3, hits give low values) was 0.962, the normalized growth (S. cerevisiae deletion strains, locus YNL224C, strain SQS1, hits give low values) was 0.989 and the normalized growth (S. cerevisiae deletion strains, locus YOR083W, strain WHI5 (second series), hits give low values) was 0.985.
